# Assay results published in the supplement of paper PMC6555819.
# Test system: VDR:RXRa (NR concentration 270 nM, RXRa partner concentration 90 nM)
# Test: PBM binding z-score (relative to random genomic background probes); higher = stronger binding; sequences stand for … in GC…GCGATTGACAGCGTAGAATGAAGG
# Protocol: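 Protein-binding microarray (Agilent 4x180K custom design, double-stranded 60-nt probes: 5' GC cap, 34-nt variable region, 24-nt constant primer region; full probe sequence given). Purified or IVT nuclear receptor:RXRα heterodimers (3:1 NR:RXRα, mostly 270:90 nM) or homodimers were incubated for 1 h in PBS with 2% milk and no ligand, then detected with Alexa488 antibodies. Fluorescence from o1-orientation probes (~5 replicates averaged) was converted to z-scores against 500 random hg19 background probes. Variable regions are seed direct-repeat (DR0–DR5) sites, all their single-nucleotide variants and half-site ablations.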
row,Sequence,PBM binding z-score
1,TCGAGTAGGTTACCAATTGGGCATTCAGCTTTCT,-0.197
2,CGTCCAAGGTCAATGCTAGTTCAGTGAAAGCATT,4.84
3,GTACCGAGGTGAATAGGTCGTTGATGAGTAGGCG,1.14
4,TTTAGTTGGTCACGGAGGTCACACACGACGGGTA,6.05
5,CATACAGTGTCAGCTAGGCCAGAGTAGGGACGGC,-0.152
6,ACTATTAGTTGAGACGAGGGGAACCGATAGGTTG,-0.291
7,CCGACTGGGGCTAGGTTACCATAACGCACAGCCA,-0.65
8,CAAACTAGGTAACGAAAGGTCAAAGTCGAATGAC,4.87
9,TGTCTAAGTTCAAAGGTAACGTAAGTATCCACAC,4.6
10,AGAACGTGGGCACGCTGAGTTGATAGCAGAGTAG,-0.467
11,TCATATAGGTAAAAGGTGAACGTCGGTGTGGTAA,1.79
12,CATTACGGGTCACTCCAGGTTATAGCATCGGAGT,4.52
13,ACTCGCAGGCCAAGGGTCACTCAAGATTAGTCCG,2.89
14,ATACCGAGGTGATCGTGAGGTCGTTGATACTAAC,3.69
15,CGTCCAAGGTCAATGATAGGTCAGTGAAAGCATT,5.02
16,CAGCCTAGGCCAGGGCCAGTATAGGAGGAACGTT,-1
17,ATCGAAAGGTCGTGATGTGAGTATACAGAAAGGC,2.98
18,TCATAAAGGTAAAAGGTGAAAGTCGGTGTGGTAA,1.89
19,CTGCCTAGGTCAGGGCCAGTATAGGAGGAACGTT,0.0608
20,TGAACGAGGTTATAAGATCAGGGAACGTTGCAAA,0.923

row,Sequence,PBM binding z-score
1,TCATATAGGTACACAGGTGAAAGTCCGTAAGTTA,1.32
2,CCTGCCAGGTCAATGGTCAGCTAAAGCAGCTCGC,1.5
3,CCTCGGAGGACAACAGGAGGTCAGAGCCGCCAGA,1.58
4,TCTCGGAGGACACGAAAGGTCAGATCTCGACATC,3.38
5,CGTCAAAGTTCAACTAAGGTAACCTAAAGCACGC,4.68
6,CCTACTGGGCCAAAAAGGTCATCGATGCCGATAA,4.79
7,TCATATAGGTAATACAGGTGAACGTCGGCATCTA,1.18
8,GTACCAAGGTGAATAGGTCGTTGAGGAGTAGGCG,0.845
9,CTACCAAGGTGACCAAGGTCGTTGATTACTATTC,5.32
10,TCATATAGGTAAATGCTAGATGAAAGTCCGATCT,0.802
11,TAGCCTAGGTCATTGGGCGAGTATAGTACGCATC,2.14
12,GCGACTGGGGCATCCGCAGGTTACCATAACTTAA,-0.12
13,CCGAGTAGGTTATGGGGCATTCAAGCAACGGTGA,-0.183
14,TCGAGTAGTTTAGTCGGGGCATTCAGCCAACATA,0.157
15,CGTCCAAGGTCAGAAAGGTCAGTGAATGCCGAGT,6.33
16,TAGCCTAGGTCATGCGGTCCAGTATAGTGTCGGC,4.75
17,CCGACTGGGGCATAAGGTTTCCATAAGCCAGCCC,-0.182
18,TCTTGTAGATCAAGCATGTTAAGAAAGCCTGAGT,0.348
19,AGAACGAAGGCAATGAGTTGATAGCACGGGTGGC,0.485
20,TCTAGTTGGTCAAAGTTCACACACTCGAAATGCG,4.44
